Measurements taken from PubChem BioAssay (NCI).
The panel holds about 79,000 compounds, 15% with a hit somewhere; the sample as a whole holds those more often. Active and inactive are the calls of the source. Cut-off read from the data, not from the text of the source: active = growth inhibition above about 70%; inactive = the rest.

Tests used:
[1] = NCI Yeast Anticancer Drug Screen. Data for the rad50 strain (AID 155);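 note: 0% = growth of vehicle-only cultures of the same strain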; details: S. cerevisiae rad50 strain growth inhibition, active compounds read high
Method in brief: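 Vehicle-treated cultures provide the reference for the growth inhibition reported for compound-exposed, repair-deficient yeast.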

[2] = NCI Yeast Anticancer Drug Screen. Data for the mec2-1 strain (AID 157); details: S. cerevisiae mec2-1 strain, active compounds read high
Method in brief: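 Yeast mec2-1 mutant treated with compound. Readout: growth inhibition vs vehicle controls.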

[3] = NCI Yeast Anticancer Drug Screen. Data for the sgs1 mgt1 strain (AID 161);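 note: 0% = growth of cultures given vehicle only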; details: S. cerevisiae sgs1 mgt1 strain, active compounds read high
Method in brief: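 Inhibition of yeast growth, normalised to vehicle-treated controls, is reported for a strain bearing genetic alterations in DNA damage repair.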

[4] = NCI Yeast Anticancer Drug Screen. Data for the cln2 rad14 strain (AID 165);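 note: 0% = growth equal to vehicle treated cultures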; details: S. cerevisiae cln2 rad14 strain, active compounds read high
Method in brief: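 cln2 rad14 yeast strain; compound exposure; growth inhibition read vs vehicle controls.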

[5] = NCI Yeast Anticancer Drug Screen. Data for the bub3 strain (AID 167); details: S. cerevisiae bub3 mutant strain, active compounds read high
Method in brief: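 Mutant yeast screening strain plus compound; vehicle-treated cultures serve as the 0% inhibition reference.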

[6] = NCI Yeast Anticancer Drug Screen. Data for the mlh1 rad18 strain (AID 175); details: S. cerevisiae mlh1 rad18 strain growth inhibition, active compounds read high
Method in brief: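 Yeast w/ defined DNA-repair lesions; compound exposure; growth vs vehicle controls → % inhibition.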

[7] = at 5.0 µM (retest, dose inferred, filed as 0.5)
[8] = at 50.0 µM (retest, dose inferred, filed as 5.0)

Measured: growth inhibition

NCCCN1CCN(CCCN2CC2)CC1
inactive: [1]; [7] 1% | [2]; [7] 1% | [2]; [8] 30% | [2]; at 50.0 µM 58.3% | [3]; [7] -1% | [4]; [7] -1% | [5]; [7] 0% | [6]; [7] -1%
active: [1]; [8] 84% | [1]; at 50.0 µM 93.9% | [3]; [8] 83% | [3]; at 50.0 µM 85.3% | [4]; [8] 92% | [4]; at 50.0 µM 93.5% | [5]; [8] 80% | [5]; at 50.0 µM 86.5% | [6]; [8] 71% | [6]; at 50.0 µM 89.8%

CC(C)[CH2][Sn](=[O])[c]1ccccc1
inactive: [1]; [7] 8% | [1]; [8] 18% | [2]; [7] 5% | [2]; [8] 11% | [3]; [7] 5% | [3]; [8] 14% | [4]; [7] 2% | [4]; [8] 10% | [5]; [7] 8% | [5]; [8] 10% | [6]; [7] 5% | [6]; [8] 22%
active: [1]; at 50.0 µM 99.3% | [2]; at 50.0 µM 99.6% | [3]; at 50.0 µM 99.5% | [4]; at 50.0 µM 94.8% | [5]; at 50.0 µM 99.5% | [6]; at 50.0 µM 99.2%

C#CC(O)(CC)CC
active: [3]; at 50.0 µM 77.1% | [6]; at 50.0 µM 73.5%
inactive: [1]; [7] -4% | [1]; [8] 10% | [1]; at 50.0 µM 69.1% | [2]; [7] 0% | [2]; [8] -4% | [2]; at 50.0 µM 13.4% | [3]; [7] -3% | [3]; [8] -2% | [4]; [7] -6% | [4]; [8] -5% | [4]; at 50.0 µM 3.5% | [5]; [7] -1% | [5]; [8] 2% | [5]; at 50.0 µM 38.8% | [6]; [7] -1% | [6]; [8] 9%

COC(=O)c1ccc([As]=O)cc1N (stereo not given)
inactive: [1]; [7] 2% | [1]; [8] 6% | [2]; [7] 1% | [2]; [8] 4% | [3]; [7] -1% | [3]; [8] 4% | [4]; [7] -2% | [4]; [8] -6% | [5]; [7] 3% | [5]; [8] 2% | [6]; [7] 2% | [6]; [8] 7%
active: [1]; at 50.0 µM 98.7% | [2]; at 50.0 µM 99.5% | [3]; at 50.0 µM 99.3% | [4]; at 50.0 µM 98.5% | [5]; at 50.0 µM 98.8% | [6]; at 50.0 µM 99%

S=c1[nH]c2ccccc2s1.[Pb]
active: [1]; at 50.0 µM 93.7% | [2]; at 50.0 µM 94.8% | [3]; at 50.0 µM 95.5% | [5]; at 50.0 µM 94% | [6]; at 50.0 µM 90.9%
inactive: [1]; [7] -11% | [1]; [8] 16% | [2]; [7] -1% | [2]; [8] 6% | [3]; [7] 0% | [3]; [8] 8% | [4]; [7] -10% | [4]; [8] -11% | [4]; at 50.0 µM 64.2% | [5]; [7] -4% | [5]; [8] -7% | [6]; [7] -5% | [6]; [8] -8%

CCCCCc1cc(OC(=O)CCCN(CC)CC)c2c(c1)OC(C)(C)[C@@H]1CCC(C)=C[C@@H]21
active: [1]; [7] 79% | [1]; [8] 97% | [1]; at 50.0 µM 87% | [2]; [8] 98% | [2]; at 50.0 µM 91% | [3]; [8] 99% | [3]; at 50.0 µM 89.7% | [4]; [8] 98% | [4]; at 50.0 µM 90% | [5]; [8] 99% | [5]; at 50.0 µM 87.8% | [6]; [7] 74% | [6]; [8] 97% | [6]; at 50.0 µM 91.7%
inactive: [2]; [7] 30% | [3]; [7] 63% | [4]; [7] 49% | [5]; [7] 27%

COC(=O)[CH2][Sn]([CH2]C(=O)OC)([c]1ccccc1)[c]1ccccc1
active: [1]; [7] 80% | [1]; [8] 97% | [1]; at 50.0 µM 88.3% | [2]; [7] 79% | [2]; [8] 99% | [2]; at 50.0 µM 88.5% | [3]; [7] 77% | [3]; [8] 99% | [3]; at 50.0 µM 86.9% | [4]; [8] 99% | [4]; at 50.0 µM 86.7% | [5]; [7] 82% | [5]; [8] 99% | [5]; at 50.0 µM 84.4% | [6]; [7] 86% | [6]; [8] 97% | [6]; at 50.0 µM 92%
inactive: [4]; [7] 52%

O=C(O)C(Br)C(Br)C(=O)O.[Ag] (stereo not given)
active: [1]; [7] 99% | [1]; [8] 99% | [1]; at 50.0 µM 98.8% | [2]; [7] 100% | [2]; [8] 100% | [2]; at 50.0 µM 99.3% | [3]; [7] 99% | [3]; [8] 100% | [3]; at 50.0 µM 98.7% | [4]; [7] 97% | [4]; [8] 99% | [4]; at 50.0 µM 99.1% | [5]; [7] 99% | [5]; [8] 99% | [5]; at 50.0 µM 98.8% | [6]; [7] 99% | [6]; [8] 99% | [6]; at 50.0 µM 99.2%

IC(I)=C(I)I
active: [1]; [7] 98% | [1]; [8] 93% | [1]; at 50.0 µM 88.5% | [2]; [7] 100% | [2]; [8] 96% | [2]; at 50.0 µM 92.2% | [3]; [7] 99% | [3]; [8] 96% | [3]; at 50.0 µM 91.9% | [4]; [7] 99% | [4]; [8] 96% | [4]; at 50.0 µM 90.8% | [5]; [7] 100% | [5]; [8] 95% | [5]; at 50.0 µM 90% | [6]; [7] 99% | [6]; [8] 91% | [6]; at 50.0 µM 90.1%

CN1CCN(c2ccc3nc(-c4ccc5nc(CCCc6ccc(N(CCCl)CCCl)cc6)[nH]c5c4)[nH]c3c2)CC1
active: [1]; [7] 98% | [1]; [8] 98% | [1]; at 50.0 µM 90.5% | [2]; [7] 99% | [2]; [8] 99% | [2]; at 50.0 µM 90.8% | [3]; [7] 100% | [3]; [8] 99% | [3]; at 50.0 µM 92.2% | [4]; [7] 97% | [4]; [8] 99% | [4]; at 50.0 µM 91% | [5]; [7] 99% | [5]; [8] 99% | [5]; at 50.0 µM 91.7% | [6]; [7] 98% | [6]; [8] 98% | [6]; at 50.0 µM 89.5%
